Data reported in ChEMBL document CHEMBL1157539, “Thousands of chemical starting points for antimalarial lead identification” (Nature, 2010).

Legend:
Type in all cases: functional
Plasmodium falciparum [1] = test: GSK_TCMDC: Inhibition of Plasmodium falciparum 3D7 in whole red blood cells, using parasite LDH activity as an index of growth. Test compounds present at 2uM
Plasmodium falciparum [2] = test: GSK_TCMDC: Inhibition of Plasmodium falciparum Dd2 in whole red blood cells, using parasite LDH activity as an index of growth. Test compounds present at 2uM
HepG2 = test: GSK_TCMDC: Percent inhibition of human HepG2 cell line. Test compounds present at 10uM.

| Compound | Inhibition (Plasmodium falciparum [1]) [%] | Inhibition (Plasmodium falciparum [2]) [%] | Inhibition (HepG2) [%] |
| --- | --- | --- | --- |
| O=C(O)C(F)(F)F.c1cncc(CCNCc2ccc(-c3ccc(CNC4Cc5ccccc5C4)cc3)cc2)c1 | 92 | 29 | 32 |
| CN1CCCN(Cc2ccc(-c3cccc(NC(=O)c4ccc(C#N)cc4)c3)cc2)CC1.O=C(O)C(F)(F)F | 100 | 26 | 29 |
| COc1ccc(NC(=O)[C@H](Cc2ccccc2)Nc2cc(C)nc(NCCOc3ccccc3)n2)cc1.O=C(O)C(F)(F)F | 98 | 25 | 11 |
| Nc1cc(-c2ccc(Br)cc2O)nc2ccccc12 | 100 | 50 | 23 |
| CC(C)(C)C(=O)Nc1ccc(C(=O)Nc2cccc(-c3nc4ccccc4[nH]3)c2)cc1 | 96 | 62 | 56 |
| Cc1cccc2nc(-c3cccc(-c4ccc(NC(=O)C(C)CN(C)C)cc4)c3)[nH]c12 (configuration not stated) | 100 | 100 | 29 |
| COc1ccc(C(=O)NCC(C)(C)c2nc(-c3ccc(Cl)c(O)c3)c(-c3ccncc3)[nH]2)cc1OCCN(C(C)C)C(C)C.Cl | 100 | 96 | 62 |
| CCc1cn(CCOC)c2ccc(C(=O)N[C@@H](Cc3ccccc3)[C@H](O)CNC(C)(C)CCCC(C)C)cc12.O=CO | 98 | 98 | 35 |
| Cc1cccc2nc(-c3ccc(-c4cccc(CNCc5cccc(N)c5)c4)s3)[nH]c12.O=C(O)C(F)(F)F | 100 | 85 | 15 |
| CC(=O)O.Nc1nc(N)c2cc3ccc(OCc4ccccc4)cc3nc2n1 | 100 | 75 | 78 |
| CN1CCC(N2CCN(Cc3cccc(-c4ccc(-c5nc6cc(C(F)(F)F)ccc6[nH]5)cc4)c3)CC2)CC1.O=C(O)C(F)(F)F | 100 | 91 | 100 |
| COc1ccc(OC)c(NC(=O)C2c3ccccc3C(=O)N(CC(C)C)C2c2cccs2)c1 (configuration not stated) | 100 | 66 | 9 |
| Cc1cc(N2CCCC2)nc(Nc2ccc(NC(=O)Cc3ccccc3)cc2)n1 | 100 | 72 | 71 |
| N#Cc1cccc(C(=O)Nc2cccc(-c3ccc(C(=O)NCCCN4CCOCC4)cc3)c2)c1 | 96 | 21 | 21 |
| CS(=O)(=O)CCNCc1cccc(-c2cc3nccc(Nc4ccc(Oc5ccccc5)cc4)c3cc2Cl)c1 | 100 | 82 | 2 |
| O=C(NCc1ccccc1)Nc1cccc(-c2cccc(-c3nc4cc(C(F)(F)F)ccc4[nH]3)c2)c1 | 95 | 30 | 56 |
| CC(C)Nc1cc(C(=O)N[C@@H](Cc2ccccc2)[C@H](O)CNC2CCOCC2)c(F)c(N2CCCCS2(=O)=O)c1.O=CO | 98 | 98 | 2 |
| c1cc(CNc2ncc(-c3ccsc3)c(-c3nccs3)n2)ccn1 | 89 | 81 | 18 |
| CN(C)CCCOc1ccc(CN2CC[C@H](NC(=O)c3ccc(Cl)c(Cl)c3)C2)cc1Br.O=C(O)C(F)(F)F | 100 | 34 | 11 |
| Cl.O=C(NCCCCN1CCC(c2ccc3ccccc3c2O)CC1)c1ccc(-c2ccc(Cl)cc2)cc1 | 100 | 99 | 84 |

| Compound | Inhibition (Plasmodium falciparum [1]) [%] | Inhibition (Plasmodium falciparum [2]) [%] | Inhibition (HepG2) [%] |
| --- | --- | --- | --- |
| COc1ccc(C(=O)Nc2cc(Br)c3c(c2)CNCC3)cc1C(F)(F)F.Cl | 90 | 4 | 13 |
| Cl.c1ccc2cc(CNCCCN3CCN(CCCNCc4ccc5ccccc5c4)CC3)ccc2c1 | 100 | 65 | 60 |
| CCCCCCCCCCN1C(=O)C2C(CCCCNC(C)=O)NC3(C(=O)N(Cc4ccc(C(C)(C)C)cc4)c4ccccc43)C2C1=O (configuration not stated) | 86 | 65 | 3 |
| O=C(Nc1ccc(OC2CCN(Cc3ccc(F)cc3)C2)c(Cl)c1)c1ccccc1.O=C(O)C(F)(F)F (configuration not stated) | 91 | 86 | 11 |
| COc1ccc(CNc2cc(C)nc3sc4c(c23)CCC2(C4)OCCO2)cc1 | 96 | 2 | 4 |
| O=C(Nc1ccc(N2CCCN(Cc3cccc(F)c3)CC2)cc1)c1ccc(F)cc1.O=C(O)C(F)(F)F | 96 | 95 | 0 |
| O=C(/C=C/c1ccc2ccccc2c1)NCC1(c2ccc(-c3ccccc3)cc2)CCOCC1 | 95 | 34 | 9 |
| COC(=O)C(Cc1ccccc1)C(CSCc1ccc(OC)cc1)C(=O)N[C@@H](C(=O)OC(C)(C)C)c1ccc(C(C)(C)C)cc1 (some centres not stated) | 93 | 44 | 0 |
| CC(C)c1cc2c(ccc3nc(N)nc(N)c32)o1 | 99 | 37 | 66 |
| COc1ccc2nccc(NC(=O)OC3CCC(NCc4ccc5c(n4)NC(=O)CS5)CC3)c2c1 (configuration not stated) | 98 | 39 | 9 |
| O=C1NC(=O)C(c2cccc(NC(=O)c3ccncc3)c2)=C1c1ccccc1 | 100 | 0 | 5 |
| COc1ccc2nccc([C@@H](O)CN3CCC(NCc4ccc5nc[nH]c(=O)c5c4)CC3)c2c1.O=C(O)C(=O)O | 99 | 4 | 12 |
| O=C(Nc1cc(C(F)(F)F)ccc1-n1cncn1)C1(c2ccccc2)CC1 | 100 | 100 | 11 |
| CC(C)(C)c1nn(-c2ccccc2)c2[nH]c(=O)c(CNCc3ccc4c(c3)OCO4)cc12 | 92 | 32 | 1 |
| CCCCCCN1CCN(Cc2cccc(NC(=O)c3cccc(OCC)c3)c2)CC1.O=C(O)C(F)(F)F | 85 | 48 | 65 |
| Cc1[nH]c(C)c(-c2ccc(OCc3ccc(F)cc3)cc2)c(=O)c1Br | 98 | 97 | 16 |
| COc1c(CNCCCCCCNCc2c(OC)c(OC)c3ccccc3c2OC)c(OC)c2ccccc2c1OC.CS(=O)(=O)O | 96 | 98 | 100 |
| O=C(Nc1ccc(-c2ccc(-c3nc4cc(C(F)(F)F)ccc4[nH]3)s2)cc1)c1ccoc1 | 94 | 54 | 9 |
| Cl.O=S(=O)(Nc1cc2c(cc1O)CCN(C1CCC1)CC2)c1ccc(Oc2ccc(F)cc2)cc1 | 99 | 52 | 20 |
| Cc1cc(N)c2cc(NC(=O)/C=C/c3ccccc3Cl)ccc2n1 | 100 | 98 | 81 |

| Compound | Inhibition (Plasmodium falciparum [1]) [%] | Inhibition (Plasmodium falciparum [2]) [%] | Inhibition (HepG2) [%] |
| --- | --- | --- | --- |
| CC(C)(C)c1ccc(CN2CCC(CNC(=O)c3cc(-c4cccc(C(F)(F)F)c4)cs3)C2)cc1.O=C(O)C(F)(F)F (configuration not stated) | 100 | 84 | 80 |
| CCCN(CCC)C(=O)c1cc(-c2cccc(C)c2)nc2ccccc12 | 86 | 59 | 17 |
| COc1cc(C(=O)N2CCOC(CCN3CCC4c5ccccc5CC43)(c3ccc(Cl)c(Cl)c3)C2)cc(OC)c1OC (configuration not stated) | 88 | 82 | 32 |
| Cc1nc2ccc3nc(NC(=O)c4ccno4)sc3c2s1 | 99 | 97 | 6 |
| COc1ccc(NC(=O)[C@H](Cc2ccccc2)Nc2cc(C)nc(NCc3ccccc3C)n2)cc1.O=C(O)C(F)(F)F | 100 | 71 | 16 |
| CCc1c[nH]c2c(N3CCCC3=O)cc(C(=O)N[C@@H](Cc3ccccc3)[C@H](O)CNC(C)(C)CCCC(C)C)cc12.O=CO | 96 | 97 | 22 |
| CC(=O)N(C)c1cccc(CNc2cc(C)nc(Nc3ccc(C)cc3)n2)c1 | 97 | 21 | 8 |
| Cc1cc(N[C@@H](Cc2ccccc2)C(=O)NCc2cccc(F)c2)nc(NCCc2cccnc2)n1.O=C(O)C(F)(F)F | 92 | 40 | 18 |
| COc1ccc(CNc2ncc(-c3ccsc3)c(-c3nccs3)n2)cc1OC | 86 | 69 | 10 |
| CN1CCN(c2cc(-c3cccnc3)nc(-c3ccncc3)n2)CC1 | 100 | 89 | 11 |
| CC(=O)N(C)C1CCN(Cc2ccc(-c3ccc(-c4nc5cc(F)ccc5[nH]4)s3)cc2)C1.O=C(O)C(F)(F)F (configuration not stated) | 98 | 22 | 46 |
| COc1ccc2nccc([C@H](O)CN3CCC(NCc4ccc5c(c4C)OCCO5)CC3)c2n1.Cl | 94 | 6 | 26 |
| Cn1c(Nc2cc(C(C)(C)C)on2)nc2cc(Nc3ccnc(Nc4cccc(CS(C)(=O)=O)c4)n3)ccc21 | 99 | 94 | 63 |
| Cc1ccccc1C1CCN(C2CCC(NC(=O)/C=C/c3ccc(C(F)(F)F)cc3)CC2)CC1 (configuration not stated) | 95 | 19 | 64 |
| COc1ccc(Nc2nccc(N3CCC(NC(=O)Nc4cc(C)ccc4C)C3)n2)cc1 (configuration not stated) | 91 | 37 | 10 |
| CCCc1cc(C(=O)N[C@@H](Cc2ccccc2)[C@H](O)CNC(C)(C)c2cccc(OC)c2)c(F)c(N2CCCC2=O)c1.O=CO | 98 | 98 | 7 |
| CCOc1ccc(-c2nonc2NC(=O)c2cccs2)cc1OCC | 100 | 100 | 6 |
| C=CCOC(=O)N1CCC(CNCc2cccc(-c3ccc(-c4nc5cccc(C)c5[nH]4)s3)c2)C1.O=C(O)C(F)(F)F (configuration not stated) | 100 | 82 | 11 |
| COc1ccc(S(=O)(=O)NC2CCN(CCNC(=O)Nc3cc(C)nc4ccccc34)C2)cc1 (configuration not stated) | 88 | 41 | 0 |
